Measurements taken from PubChem BioAssay AID1117319 (Southern Research Institute, 2015).
Several values for one entry are separate records, joined by “and”; a condition that tells them apart may be missing. Equal entries are not always repeated. In all, about 260,000 compounds went through this assay and about 1,500 (0.58%) were called active. Roughly 5% stayed inconclusive and do not appear here.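 Rule for the calls: active = inhibition above a set limit at one or more doses, reproduced on every date tested; inconclusive = results disagree between test dates, or hit never tested in dose response; inactive = the rest.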 Not all results are given here. Potency and affinity values are given separately.

Target: Virion infectivity factor (Human immunodeficiency virus type 1 group M subtype B (isolate BH10)) + Virion infectivity factor (Human immunodeficiency virus type 1 group M subtype B (isolate BRU/LAI)) + Virion infectivity factor (Human immunodeficiency virus type 1 group M subtype B (isolate PCV12)) + Virion infectivity factor (Human immunodeficiency virus type 1 group M subtype B (isolate HXB2)) + DNA dC->dU-editing enzyme APOBEC-3G (Homo sapiens) (UniProt P69720+P69721+P69722+P69723+Q9HC16)
Test: inhibitors of Vif binding to APOBEC3G peptide, primary screen, biochemical, TR-FRET, GST-Vif 1-94, biotin-A3G peptide, dose response retest (AID 1117319);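 note: Vif residues 1-94 fused to GST binding biotinylated APOBEC3G peptide 110-148; 0% = full assay without inhibitor and 100% = GST in place of GST-Vif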
Conditions: hits give high values

inhibition, inactive:
O=C(NC(=O)c1ccccc1)NC1(C(F)(F)F)OCCO1 -4.29%
O=C(NCC1CCCO1)C(c1cccnc1)N(C(=O)Cc1cccs1)c1ccccc1 (stereo unspecified) 28.6%
COc1ccc2c(c1)C(=O)N(c1ccc(C)cc1)C(=O)C2 1.47%
Cc1ccc2c(c1)CC1(CN2C)C(=O)OC(C)(C)OC1=O 24.2%
Cc1ccc(CC2S/C(=N/N=C/c3ccco3)NC2=O)cc1 (stereo unspecified) 4.38%
CC1=NN(c2ccccc2)C(=O)/C1=C/C=C/c1ccccc1 5.22%
O=C1NC(=O)C(=CC=Cc2ccccc2)S1 2.69%
Cc1n[nH]c(=O)n1-c1ccc(C(C)C)cc1 -7.48%
CCOC(=O)C1=C(C)N(c2ccc(OCC)cc2)C(=O)/C1=C\c1ccco1 10.7%
Cc1ccc(N2C(=O)c3n[nH]c(C)c3C2c2ccco2)cc1 (stereo unspecified) -7.3% and 4.08%
CC(C)c1ccc(CN(C(=O)/C=C/c2ccco2)C2CCS(=O)(=O)C2)cc1 (stereo unspecified) 30.9%
CCc1ccc(N2C(=O)C3ON(c4ccccc4)C(c4ccco4)C3C2=O)cc1 (stereo unspecified) -3.31%
COc1ccc2[nH]c(C(=O)Nc3cccc(C)n3)cc2c1 -5.53%
CCOc1cc(C#N)ccc1OCC(=O)N1CCN(C(=O)c2cccs2)CC1 -1.5%
Cc1cccc(C)c1OCC(=O)NCC1CCCO1 (stereo unspecified) -4.95%
CCOCCCNC(=O)/C=C1\Sc2ccccc2N(Cc2ccccc2F)C1=O -8.36%
CCOC(=O)c1ccccc1NS(=O)(=O)c1ccc(S(=O)(=O)N2CCCC2)cc1 2.58%
COc1ccc(NC(=O)CN(C)C(=O)c2cccc(Oc3ccccc3)c2)cc1 -4.86%
Cc1ccc(C)c(NC(=O)CN(C)C(=O)c2cccc(N3C(=O)CCC3=O)c2)c1 -0.71%
CN(CC(=O)Nc1cccc(F)c1)C(=O)c1ccc(C(=O)c2ccccc2)cc1 0.25%
CN(CC(=O)Nc1cccc(F)c1)C(=O)c1cccc(N2C(=O)CCC2=O)c1 -2.88%
O=C(NNC(=O)c1cccc(-n2cccc2)c1)c1ccccc1 7.05%
COc1ccc(NC(=O)CN(C)C(=O)c2ccc3ccccc3c2)cc1 7.66%
Cc1ccc(C)c(NC(=O)CN(C)C(=O)c2cccc(S(=O)(=O)N(C)C)c2)c1 5.71%
O=C(NNC(=O)c1cccc(-n2cccc2)c1)c1ccc(F)cc1 16%
O=C(CCCCn1ccc(=O)[nH]c1=O)Nc1ccc(O)c(C(=O)O)c1 -11.5%
